# Compounds with a hit are over-represented: about 8.2% of the library has one in this group of screens.
# SW480 rerep: A quantitative high throughput screen for small molecules that induce DNA re-replication in SW480 colon adenocarcinoma cells; SW480 DNA re-replication, Hoechst DNA content imaging, 48 h; Potency, µM (series often up to 46.1 µM), inactives show at the top dose re-replication activation, most hits filed as activators; 340,000 compounds, 1.8% hits; also: % of control where 0% means no effect; nearly all actives have a fitted effect of over 55% in size
#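 Readout is total intensity of Hoechst-stained nuclei, excited at 405 nm and collected at 500-530 nm. Compound treatment lasted 48 hr at 37 C in 5% CO2 before staining.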
# MCF10A rerep: A quantitative high throughput screen for small molecules that induce DNA re-replication in MCF 10a normal breast cells; 350,000 compounds, 2.9% hits; Potency, µM (top dose mostly 46.1 µM), without a hit: top-dose activity, positive = re-replication, hits mostly activators; MCF 10A DNA re-replication, Hoechst nuclear intensity, 48 h; also: % of control where 0% means no effect; nearly all actives have a fitted effect of over 50% in size
# ELG1 DNA repair: qHTS screen for small molecules that inhibit ELG1-dependent DNA repair in human embryonic kidney (HEK293T) cells expressing luciferase-tagged ELG1; HEK293T ELG1-luciferase reporter, luminescence, 16 h; DNA damage induced by 5-fluorouridine; Potency, µM (highest dose often 46.1 µM), for the others: top-dose activity change, negative = inhibition, hits mostly inhibitors; 330,000 compounds, 2.3% hits; also: % is scaled to controls: 0 for no effect and ±100 for the full control effect; nearly all actives have a fitted effect of over 55% in size
#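 Step one: seed 2,000 cells per well. Step two: pin-transfer compound or DMSO alongside 5-fluorouridine. Step three: incubate 16 hr, 37 °C, 5% CO2. Step four: add ONE-Glo, wait 30 min, read luminescence.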
# KB-3-1 cytotox: qHTS assay for MDR1-selective chemotherapeutics: Primary screen using the parental adenocarcinoma cell KB-3-1 | KB-3-1 viability, CellTiter-Glo ATP luminescence, 72 h | Potency, µM (top dose mostly 46.1 µM), actives largely listed as cytotoxic | 400,000 compounds, 1.4% hits | AID 1347075, 2019; also: % is scaled to controls: 0 for no effect and ±100 for the full control effect; nearly all actives have a fitted effect of over 60% in size
#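 KB-3-1 cells, DMEM (no phenol red) + 10% FBS; compound by pin transfer, 72 h, 37 °C. Readout: CellTiter-Glo luminescence after 10 min. Data normalized, curve-fitted.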
# KB-V1 cytotox: qHTS assay for MDR1-selective chemotherapeutics: Primary screen using the drug-selected MDR subline cells KB-V1; KB-V1 MDR cells viability, CellTiter-Glo, 72 h; Potency, µM (doses to about 46.1 µM), usual class: cytotoxic; 400,000 compounds, 3.4% hits; also: % is scaled to controls: 0 for no effect and ±100 for the full control effect; nearly all actives have a fitted effect of over 60% in size
#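 KB-V1 cells (P-gp-expressing MDR subline of KB-3-1) in phenol-red-free DMEM with 10% FBS were exposed to library compounds over a concentration series for 72 h at 37 degrees C. Viability read by CellTiter-Glo luminescence; concentration-effect curves fitted after normalization.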
# Numbers without * were called inactive; i = inactive; ? = inconclusive; . = no result shown; [ ] = dose if it differs, or a comment. Calls follow the shape of the dose curve; as a rule, active = well fitted curve in the direction sought with a large enough effect; inconclusive = small, poorly fitted or top-dose-only effect, or another doubt; inactive = no such curve, though single readings can be large; an effect the other way counts as inactive or inconclusive. Potency is read from the fitted curve at half-maximal effect.
SMILES,SW480 rerep,MCF10A rerep,ELG1 DNA repair,KB-3-1 cytotox,KB-V1 cytotox
CCOCC(=O)Nc1ccc([N+](=O)[O-])cc1Cl,10%,?,16%,i,i
O=C(N/C=N/O)C(c1ccccc1)c1ncc(C(F)(F)F)cc1Cl (centres undefined),-2%,1%,10%,i,i
CCc1nnc(NC(=O)c2ccc(S(=O)(=O)N(CCOC)CCOC)cc2)o1,6%,21%,3%,i,?
Cc1ccc(C(=O)N2CCN(c3ccccc3)CC2)cc1S(=O)(=O)N1CCCC1,?,22%,16µM*,i,i
O=c1[nH]c(=O)n([C@H]2C[C@@H](O)[C@@H](CO)O2)cc1F,.,.,.,?,i
CC(=O)c1cccc(NC(=O)c2ccc(N(Cc3ccccc3)S(C)(=O)=O)cc2)c1,-8%,14%,?,?,21µM*
O=C(Nc1ccccc1)c1ccc(S(=O)(=O)NCc2cccnc2)cc1,-13%,3%,?,?,21µM*
C=CCn1c(SCC(C)=O)nnc1-c1cc(-c2ccccc2)sc1N,-15%,-2%,26µM*,i,18µM*
CSc1nc2nc3c(cc2c(=O)n1-c1ccccc1)COC(C)(C)C3,18%,4%,-3%,i,i
CCCn1c(N)c(C(=O)CN(C)CC(=O)Nc2ccccc2C(F)(F)F)c(=O)[nH]c1=O,-3%,10%,9.2µM*,i,i
O=C(Nc1ccccc1)C1=C[C@H](c2ccccc2)C[C@H](OCc2ccc(CO)cc2)O1,6%[9.22 µM],13%,-11%,i,i
Cc1ccc(SCc2nc3ccccc3n2CC(=O)Nc2ccc(Cl)cc2)cc1,16%,?,7.3µM*,i,i
CC[n+]1c(/C=C/N(C)c2ccccc2)n(-c2ccccc2)c2ccc(-c3nc4ccccc4s3)cc21,16µM*,?,4.1µM*,5.8µM*,i
CCOC(=O)C(C(=O)OCC)c1cc(Br)c2noc3c2c1C(=O)c1ccccc1-3,?,?,?,5.2µM*,?
N#Cc1ccccc1Cn1c(SCC(=O)NCc2ccccc2)nc2ccccc21,.,.,.,i,i
CC(C)(C)c1cc(C(=O)Nc2cccc3ccccc23)ccn1,-1%,4%,-11%,i,i
COc1cccc(C(=O)N/N=C/C(Br)=C/c2ccccc2)c1,?,8.2µM*,5%,?,3.7µM*
Cc1ccc2nc(CSc3nnc(-c4ccco4)n3-c3ccccc3)cc(=O)n2c1,24%,4%,.,i,10µM*
O=C1CC(c2nc(-c3cccc(Cl)c3)no2)CN1c1ccc2c(c1)OCCO2 (centres undefined),.,.,.,i,?
CCC(C)c1ccc(NC(=O)Nc2cnccn2)cc1 (centres undefined),3.3µM*,5.8µM*,?,3.3µM*,?
CCOP1(=O)OCC2OC(n3cnc4c(N)ncnc43)C(O)C2O1 (centres undefined),-17%,15µM*,4%,i,i
CCC(=O)n1nc(NCc2ccc(OC)c(OC)c2)nc1NCc1ccc(OC)c(OC)c1,11%,-7%,10µM*,i,?
CN(C(=O)CN1C(=O)NC(C)(c2cccc(Br)c2)C1=O)C1CCCCC1 (centres undefined),4%,10%,2%,i,23µM*
Cn1ccnc1C(=O)c1ccc(S(=O)(=O)N2CCCC2)cc1,-8%,-7%,20%,i,i
O=c1[nH]c2cc3c(cc2cc1C(c1nnnn1C1CCCC1)N1CCSCC1)OCCO3 (centres undefined),2%,8%,1%,?,10µM*
SMILES,SW480 rerep,MCF10A rerep,ELG1 DNA repair,KB-3-1 cytotox,KB-V1 cytotox
COc1ccc(NC(=O)c2oc3ccc(S(=O)(=O)N4CCC5(CC4)OCCO5)cc3c2C)cc1,-4%,?,5.8µM*,?,?
CC[C@@]1(c2ccccc2)C(=O)N(C(=O)OC)N1C(=O)OC,4%,?,-26%,i,i
COc1ccc(Cc2noc(CN3CCN(c4ccc(Cl)cn4)CC3)n2)cc1OC,0%,9%,?,?,3.3µM*
CCC(=O)Nc1nonc1-c1nc2ccccc2n1Cc1cccc2ccccc12,7.3µM*,0.37µM*,2%,0.92µM*,?
COc1cccc(-c2cc3nc(NCc4ccccc4F)n(C)c(=O)c3s2)c1,.,.,.,i,i
COc1ccc(N2CC(C(=O)N3CCCC(C)C3)CC2=O)cc1 (centres undefined),18µM*,3%,-7%,i,i
COc1ccccc1S(=O)(=O)N(C)C[C@@H]1OCc2cn(nn2)CCCC(=O)N([C@H](C)CO)C[C@H]1C,.,.,.,i,i
CCOC(=O)c1cc(C#N)c(N2CCN(C)CC2)nc1-c1ccccc1,-7%,?,?,i,i
COc1cccc(Cn2c(C3CC3)nc3ccc(NC(=O)c4ccco4)cc3c2=O)c1,.,.,23µM*,.,.
OC(CCN1CCCCC1)(c1ccccc1)c1ccccc1,-10%,2%,6%,i,i
CC(C)N1CCc2c(sc(NC(=O)c3ccc(S(=O)(=O)N4CCc5ccccc54)cc3)c2C(N)=O)C1,3%,?,-10%,21µM*,?
COC(=O)CC1(C(=O)OC)Oc2ccc(Br)cc2C(=O)N1c1cc(Cl)cc(Cl)c1 (centres undefined),0%,1%,?,i,?
CCCSC1=C(C#N)C(c2ccc(OC)cc2)C2=C(CC(C)(C)CC2=O)N1 (centres undefined),10%,?,-8%,i,i
CCC(=O)Nc1nonc1-c1nc2ccccc2n1Cc1ccccc1,8%,?,?,?,?
COc1cc2nc(CC(O)c3nc4cc(OC)c(OC)cc4[nH]3)[nH]c2cc1OC (centres undefined),.,.,.,i,i
CCN(CC)c1c(C)nc2ccc(C(=O)Nc3cc(-c4ccccc4)ccc3OC)cn12,.,.,.,i,?
Cc1ccc(N=Nc2ccc(O)c3ncccc23)cc1,1.2µM*,?,?,?,i
CC1CCc2nc3ccccc3c(C(=O)OCC(=O)N3CCc4ccccc43)c2C1 (centres undefined),-2%,3%,18µM*,?,2.1µM*
COc1ccc(-c2oc3ncn4nc(-c5cccc(C)c5)nc4c3c2-c2ccc(OC)cc2)cc1,.,.,.,i,?
O=C(CSc1nncn1-c1ccccc1F)NC1CCCCC1,-3%,-2%,?,i,21µM*
COc1cc(/C=N/NC(=O)c2nnn(-c3nonc3N)c2C(C)C)ccc1OCc1ccc(F)cc1,?,?,?,?,i
CCOC(=O)N1CCC(NS(=O)(=O)c2ccc(C)cc2)CC1,-3%,1%,?,i,i
Cc1nnc2c(N3CCN(c4ccccc4F)CC3)nc3ccc(C(=O)c4ccccc4)cc3n12,.,.,.,i,i

# Screens as filed in PubChem.
